Source: PubChem BioAssay
An excerpt weighted towards active compounds, which were near 3.5% of everything screened.
GDH-TPI counter – inhibits GDH-TPI coupling enzymes, artifact for Mtb FBA screen; GDH-TPI coupled enzyme counterscreen, NADH absorbance; inhibition, % at 4.8 µM; 360,000 tested, 1.2% active; AID 588335; in the data active = inhibition above about 30%;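 also: 0% = DMSO wells and 100% = wells lacking the enzyme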
Rv3671c inh – inhibitors of M. tuberculosis serine protease Rv3671c; P9WHR9; 320,000 tested, 0.048% active; inhibition, % at 5.96 µM; in the data active = inhibition above about 38%;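 also: extracellular domain of Rv3671c used as enzyme; 0% = enzyme with DMSO and 100% = no enzyme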
Mtb hypoxia inh – reduces hypoxia-regulated biosensor signal in M. tuberculosis; M. tuberculosis hypoxia-regulated fluorescent reporter, fluorescence; fluorescence inhibition, % (test concentration not listed); 300,000 tested, 0.1% active; AID 1159583; in the data active = fluorescence inhibition mostly above about 23%, no sharp cut-off; inactive = mostly below about 17%
Mtb FBA inh – Mtb fructose-bisphosphate aldolase inhibition; inhibition, % at 1 µM; AID 588726; P9WQA3; 360,000 tested, 2.3% active; purified M. tuberculosis FBA, fluorescence read-out; in the data active = inhibition above about 27%;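 also: 0% = vehicle and 100% = reference inhibitor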
Target sequence (P9WQA3 whole entry, looked up): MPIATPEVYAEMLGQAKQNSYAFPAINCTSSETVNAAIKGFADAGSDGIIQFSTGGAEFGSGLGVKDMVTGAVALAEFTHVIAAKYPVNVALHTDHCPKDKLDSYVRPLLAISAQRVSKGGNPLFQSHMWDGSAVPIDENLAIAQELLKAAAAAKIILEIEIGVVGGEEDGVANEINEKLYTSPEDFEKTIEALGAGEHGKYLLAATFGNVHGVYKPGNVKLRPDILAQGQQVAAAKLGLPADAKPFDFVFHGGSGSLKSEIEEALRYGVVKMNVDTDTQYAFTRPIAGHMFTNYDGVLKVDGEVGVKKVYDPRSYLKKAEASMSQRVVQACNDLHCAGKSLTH
FadD28 binding – blocks FadD28 binding to the bisubstrate probe | fluorescence polarization | inhibition, % at 12.5 µM | 360,000 tested, 0.22% active | AID 588549; in the data active = inhibition above about 8.5%, passing the limit was not always enough
UGM FP inh – blocks M. tuberculosis UGM enzyme | P9WIQ1 | purified UGM, fluorescence polarization probe displacement | inhibition, % at 10 µM | 320,000 tested, 0.06% active | AID 504406; in the data active = inhibition above about 10%, passing the limit was not always enough
* = called active by the depositor; · = no result shown; + = active, no number.

SMILES | GDH-TPI counter | Rv3671c inh | Mtb hypoxia inh | Mtb FBA inh | FadD28 binding | UGM FP inh
COc1cccc2c1C(=O)C[C@]1(CCCCC1C)O2 (stereo not given in full) | · | · | 25.5 | · | · | ·
COc1ccc(/C=N/N(Cc2ccccc2)c2ccccc2)cc1O | 8.1 | 0.2 | · | -3.0 | 11.6* | 2.1
Cc1ccc(S(=O)(=O)N2CCCCC2)cc1NC(=O)CNc1ccccc1N1CCCC1=O | -4.2 | 4.4 | 10.6 | 0.3 | · | -1.0
COCCNc1cc(C)c(C#N)c2nc3ccccc3n12 | 9.7 | -1.1 | · | 193.4* | 0.8 | -0.3
O=C(NC1CC1)c1cc2ccccc2o1 | -3.9 | 0.8 | 4.8 | 3.3 | -1.5 | -3.6
COc1ccc(OC)c2sc(N(CCN(C)C)C(=O)/C=C/c3cccs3)nc12 | 33.0* | 2.3 | · | 3.9 | -0.3 | 2.7
C=C(C)c1cccc(C(C)(C)NC(=O)Nc2ccc(OC)nc2)c1 | 1.1 | -7.5 | 1.1 | 148.5* | -1.1 | 2.6
CCOc1cc(/C=C2\NC(=O)NC2=O)cc([N+](=O)[O-])c1O | 32.1* | 10.0 | 16.1 | -3.6 | 2.0 | -1.4
O=C(N/N=C1\CCS(=O)(=O)c2ccc(F)cc21)c1ccc(O)cc1 | 45.6* | 3.5 | · | 0.7 | -2.2 | 4.6
CC(CC(=O)Nc1ccc2c(c1)OCCO2)=NNC(=O)Cc1ccc(Cl)cc1 | · | · | 7.5 | · | · | ·
O=C(Nc1ccc(C(=O)O)cc1)/C(=C\c1ccc2c(c1)OCO2)NC(=O)c1ccccc1 | 36.0* | -5.1 | 3.1 | 3.8 | 0.1 | 3.0
Cc1ccc(/C=N/Nc2ccc3c(C(F)(F)F)cc(C(F)(F)F)nc3n2)cc1 | -2.5 | 2.2 | · | -0.3 | -5.0 | 0.6
COc1ccc(-c2cc(C(=O)O)c3ccccc3n2)c(OC)c1 | 11.9 | -8.3 | · | 7.1 | -3.8 | 0.5
COc1cc(NC(=O)/C=C/c2ccccc2)c(C(=O)O)cc1OC | 44.4* | -10.8 | 9.6 | -6.9 | -1.6 | 0.2
CCC(=O)N(C)CCc1cc2c(c(OC)c1C=NNS(=O)(=O)c1ccc(C)cc1)OCO2 | · | · | 10.0 | · | · | ·
O=C(Nn1c(O)c(C=C2N=c3ccccc3=N2)sc1=S)c1ccccc1 | 23.9 | -5.0 | 8.1 | -10.3 | 14.5* | -0.1
c1ccc2c(c1)C1=NCCN1c1ccccc1-2 | 7.6 | · | · | 72.6* | -2.3 | ·
CSc1ccc(C=NNC(=O)c2ccc(-n3cnnn3)cc2)cc1 | · | · | 19.9 | · | · | ·
COCCNC(=S)N/N=C/c1ccc(-c2ccc([N+](=O)[O-])cc2)o1 | 32.5* | -0.6 | · | -7.9 | -0.3 | -1.0
Cc1[nH]c2ccccc2c1/C=N\NC(=O)c1ccco1 | 56.7* | · | · | -2.8 | -1.4 | 1.5
CCOC(=O)c1sc(/N=C/N(C)C)nc1C | 31.5* | 1.8 | · | -1.8 | -4.9 | 0.4
Cc1cc(=O)oc2cc(OC(=O)c3cncc(Br)c3)ccc12 | -2.9 | 4.4 | 6.1 | + | -2.2 | -0.1
COc1ccc(C2CC(c3ccccc3)=NN2C(=S)Nc2ccccc2)cc1 (stereo not given) | 34.1* | -11.7 | -2.8 | -1.4 | 0.4 | 2.3
Cc1ccc(C(=O)N(CC(=O)NC2CCCCC2)c2ccccc2C)s1 | 3.3 | -5.4 | 6.3 | 1.6 | -1.4 | 1.4
Cn1c2ccccc2c(=O)c2ccc(C#Cc3ccccn3)cc21 | · | -20.8 | -20.9 | · | · | -1.2
SMILES | GDH-TPI counter | Rv3671c inh | Mtb hypoxia inh | Mtb FBA inh | FadD28 binding | UGM FP inh
COc1ccc(C2CC(c3ccccc3)=NN2c2ccc(N)cc2)cc1 (stereo not given) | 15.3 | -5.5 | 5.6 | -0.1 | -3.8 | 1.7
CCOC(C)=Nn1c2nc3ccccc3nc2c2c(=O)n(C3CCCC3)c(C)nc21 | · | · | -6.6 | · | · | ·
CON=Cc1ccc(N2CCN(C(=O)c3cccc(C(F)(F)F)c3)CC2)c([N+](=O)[O-])c1 | · | · | 3.1 | · | · | ·
Cc1csc2ncc(C(=O)N3CCc4ccccc43)c(=O)n12 | 51.9* | -2.8 | -1.3 | 4.8 | 1.0 | -2.2
Cc1ccc2nc(C)c(C(=O)N/N=C/c3cccs3)n2c1 | 36.6* | 2.0 | · | 1.1 | -1.0 | -0.8
Cn1cc(Br)c(C(=O)N/N=C/c2cc3ccccc3nc2Cl)n1 | 31.5* | · | · | 4.3 | -0.8 | -0.3
O=C(COC(=O)C1CC2CCCC(C1)C2=O)Nc1ccc(F)c(Cl)c1 (stereo not given) | 5.7 | -6.4 | 22.0* | -3.0 | -3.2 | -2.1
Nc1nnc(CC(=O)NN=Cc2ccc(-c3ccc(F)cc3)o2)s1 | · | · | 7.3 | · | · | ·
COCCn1c(-c2ccco2)nc2nc3ccccc3nc21 | 36.8* | 1.5 | 16.5 | + | 1.0 | -0.6
O=C(c1cc2c(s1)-c1ccccc1OC2)N1CCC2(CC1)OCCO2 | 39.6* | -6.8 | 6.0 | + | -2.6 | 2.1
